For orientation: inhibition means the drop in the measured response relative to a control, in per cent.

The structures appear in SMILES notation. Among all 340,000 compounds or so, about 3,400 (1%) were called active. The sample holds actives, similar compounds and a random draw of the others, so the mix is not that of the screen. A number with no mark means an inactive call.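 How the source made its calls: active means inhibition above the mean over all tested compounds plus 3 SD (cut at about 4.2% in these data); inactive means the rest.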

For the test, the target named is Nuclear receptor subfamily 0 group B member 1 (Homo sapiens) (UniProt P51843). Put plainly: relief of DAX1 transcriptional repression – cell-based, HEK293, Gal4-DAX1, luciferase luminescence, primary screen (AID 504766).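 Further: 0% = DAX1-transfected cells with DMSO and 100% = empty-vector control cells with DMSO; inhibition shows as a rise in luminescence from relieved DAX1 repression.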 The note with it: HEK293 Gal4-DAX1 luciferase reporter, at 6.75 µM, stronger effect = higher value. Background: Reporter assays use an easily measured gene product as a stand-in for the process of interest.
Nuclear receptor subfamily 0 group B member 1 (Homo sapiens), sequence (P51843 207-470 limits assumed): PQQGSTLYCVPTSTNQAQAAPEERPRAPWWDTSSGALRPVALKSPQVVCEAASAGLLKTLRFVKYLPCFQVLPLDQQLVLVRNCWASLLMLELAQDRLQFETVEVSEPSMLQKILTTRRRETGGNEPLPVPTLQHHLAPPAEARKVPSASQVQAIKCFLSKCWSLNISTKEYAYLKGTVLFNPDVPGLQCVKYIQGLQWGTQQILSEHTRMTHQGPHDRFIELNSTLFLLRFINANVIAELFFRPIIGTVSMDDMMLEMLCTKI
On to `CC1C(=O)OC2CCN3CC=C(COC(=O)C(C)(O)C1(C)O)C23` (stereo not given), for which the inhibition is 6.45% (active).
Then `O=C(CCC(=O)N1C[C@H]2C[C@@H](C1)c1cccc(=O)n1C2)NCc1ccccc1C(F)(F)F`, with 0.36%; and `Cc1ccc(OC(=O)N(C)C[C@@H]2OCc3cnnn3CCCC(=O)N([C@H](C)CO)C[C@@H]2C)cc1`, with 1.2%.
Consider `COC(=O)C1=C(c2ccc(F)cc2F)C[C@@H]2CC[C@H]1N2C(=O)NC1CC1`, for which the inhibition is 1.3%.
In the case of `COC(=O)C1=C(c2cccc(OCc3ccccc3)c2)C[C@@H]2CC[C@H]1N2C(=O)NCc1ccc(Br)cc1`, the inhibition was -1.05%.
Turning to `CCC(=NCc1ccco1)c1c(O)n(Cc2ccccc2)c(=O)[nH]c1=O`, the inhibition is -0.6%.
On to `CCC(C)n1c(O)c(/C=N/Nc2nc3c(c(=O)n(C)c(=O)n3C)n2C)c(=O)[nH]c1=S` (stereo not given), for which the inhibition was 4.71% (active).
On to `C=Cn1ccnc1P(=S)(c1cc(N(CC)CC)ns1)c1nccn1C=C`, for which the inhibition was 0.78%.
Then `O=C(NCC1=C(c2ccc3ccccc3c2)C[C@@H]2CC[C@H]1N2Cc1ccco1)c1cccs1`, with 0.9%; and `COc1cc2nc(N3CCN(C(=O)[C@@H]4CCCO4)CC3)nc(N)c2cc1OC`, with -1.49%; and `CC(=CCOc1ccc2ccc(=O)oc2c1)C1=CC(=O)C(C)(C)O1`, with -1.41%.
In the case of `CC/C(=N\NC(=O)c1ccccc1O)c1c(O)n(Cc2ccccc2)c(=O)[nH]c1=O`, the inhibition is 4.6% (active).
With `O=C(N/N=C/c1c(O)n(Cc2ccccc2)c(=O)[nH]c1=O)c1ccccc1`, the inhibition is 0.57%.
Then `Fc1ccc(C2N3CCCN23)cc1` (stereo not given), with 6.8% (active); and `Cc1nc2ccccn2c1P(=S)(N1CCCCC1)N1CCCCC1`, with -0.88%; and `O=C(c1cc(S(=O)(=O)N2CCOCC2)ccc1F)N1CCC2(CC1)OCCO2`, with 0.34%.
Then `CN(C)c1nc(N(C)C)nc(N(C#N)CCCl)n1`, with -0.78%.
Consider `C[C@]12CC[C@H](O)CC1=C([N+](=O)[O-])CC1C2CC[C@@]2(C)C1CC[C@@H]2O` (stereo not given in full), for which the inhibition is 0.51%.
Consider `COc1ccc(-c2nn(CCC#N)cc2C(=O)O)cc1`, for which the inhibition was 0.78%.
Then `O=C1NC(=O)C(CCOc2ccccc2)(CCc2ccccc2)C(=O)N1`, with -0.23%; and `CNCC(O)c1cc(F)c(OCc2ccccc2)c(OCc2ccccc2)c1F` (stereo not given), with -0.1%.
Then `O=C(c1ccccc1[N+](=O)[O-])N1CCC2(CC1)OCCO2`, with 5.98% (active).
As for `O=C(c1cc(-c2ccncc2)nc2ccccc12)N1CCC2(CC1)OCCO2`, the inhibition is 1.03%.
With `Cc1cccc(NC(=O)N2CC3CC(C2)c2cccc(=O)n2C3)c1` (stereo not given), the inhibition is -0.11%.
Then `CC(C(=O)Nc1ccc(Cl)cc1Cl)N1CC=C(c2ccccc2)CC1` (stereo not given), with 0.95%.
Then `CC(=O)OC1C2(CC3N4C(=O)C5(CO)SSC4(CC31O)C(=O)N5C)OC(C)C(C)(C)C2=O` (stereo not given), with -6.61%.
Then `CN1CCc2cc3c(cc2[C@H]1[C@@H]1OC(=O)c2c1ccc1c2OCO1)OCO3`, with 1.17%.
Take `CN(C)CC1CCCCC1OC(=O)c1ccc(Cl)c(Cl)c1` (stereo not given): the inhibition was 1.17%.
Then `N=c1ccccn1Cc1ccccc1`, with 4.71% (active).
Then `COC(=O)C1=C(c2ccc3ccccc3c2)C[C@@H]2CC[C@H]1N2C(=O)NCCO`, with -0.02%.
